Experimental data from the supplement of paper PMC11417369.
Whole data set: some 25,000 sequences, median “ln(normalized median fluorescence intensity)” near 6.7, cut for the highest 2% near 10. This is one part of a sample in which the highest values are shown more often than they occur.

Test system: PfHDP1 homeodomain (GST-tagged)
Assay: gcPBM binding intensity (ln(normalized median fluorescence intensity)); higher = stronger DNA binding
Outline: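 GST-tagged P. falciparum DNA-binding domains, expressed in E. coli (about 25 μg on average), were applied for 1 h to an Agilent 4 × 180k array of primer-extended double-stranded 36-bp intergenic genomic probes plus negative controls. The binding buffer was 1× PBS with 1% milk, 0.2 mg/ml BSA, 0.5% salmon testes DNA and 0.03% Triton X-100. Bound protein was detected with Alexa488 anti-GST antibody and scanned at 488 nm. Binding intensity is the highest Masliner-normalised natural-log median intensity across replicate spots of either probe orientation.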

Sequence	gcPBM binding intensity (ln)
CTTGTCATTGGGCACACACACATGTATAGGTTATTA [CACACA_site3058]	6.49
ATCGCGAAGTAGCATTCACACACAGCAAAATATATA [CACACA_site9162]	6.65
TTTAATTATTAGTGTGCACACAACTATGAGTTTTTA [CACACA_site8997]	10.8
TATATATATATGTGCACACATAATAAAAAAAAAAAT [CACACA_site3831]	9.99
TCTTCTTTTTTTTTTTTGTATTATTATAAATATTAT [CACACA_negctrl_site1668]	6.53
GAAAATAAAATAAATGCATGTAAATTTAATGTAATG [TGCATGCA_site996]	6.88
TGTATGTATTTTCAATGTACATAAAAAAAAAAAAAA [XGTACX_site4397]	6.71
AATATAAATATTAAAACACACATAAAAAGATTATTA [CACACA_site1764]	6.29
ATGCATACACTTATATGTACACATTTACATATTATT [XGTACX_site2841]	6.93
ATCATTTGCTCACGCACACACACATAAAAAGAAAAA [CACACA_site4349]	9.55
TATACATATATAAATGCATGTTGATATTAATAGTTA [TGCATGCA_site639]	6.53
AATTTAATTTTTTCGTGTACTTATATAGGAGGTTTT [XGTACX_site8310]	6.76
ACTATCATTTTTTTAACACACAAAAAAAATAAAATA [CACACA_site3519]	6.44
ATATATATATTTATATGTACATAATATAAAATTTCT [XGTACX_site3720]	7.7
ATAACAAAAATCCTTGTGCACTATTTTAATAGAGTC	10.5
TATATATAATTTTATACATGCACATATTATATATAT [TGCATGCA_site1036]	8.4
TATGTGCATATAAACTCACACATTGTATATTACATG [CACACA_site6106]	10.9
TAATAAATCCTATATAGTACATATATGCAAGTATGT [XGTACX_site3955]	6.97
AAGAAAGGTTAAACATGTACATAAATATTTTACATA [XGTACX_site5024]	6.28
TTATTATAAATGTTTTGTACGTACATCCGAAAATAA [XGTACX_site2175]	6.57
GAACATTTATTGTGTGTGCACAATTCTTTTTTAACC [GTGCAC_site9697]	10.2
TATAAATTATAAATTGCACACATATTTTTATATTTA [CACACA_site8974]	10.1
ATATAATCTGAGTGCACACAAATAAATAAACATACA [CACACA_site422]	10.2
AAAATATAATATAATGCACACATAAAACAAAAAAAA [CACACA_site8989]	9.76

Sequence	gcPBM binding intensity (ln)
AAAAAAAAAAAAAGCACACACACATATGCGTATATA [CACACA_site953]	6.43
TTATGTTATATATACACACACAAAAGAAAAAAAAAA [CACACA_site2987]	6.48
AATTTTTGTTACAAGATGCACTTAATTTTTCTAAAT	7.92
AATATAATATAATGCACACATAAACAAAAAAAAAAA [CACACA_site783]	10.5
ATTTGCTCACAAGAAGCACACAAAAAAAGAAAAAAA [CACACA_site9338]	7.34
AAAAAAATATATATATATATATATATATTATATATG [GTGCAC_negctrl_site654]	6.87
AATATAATATAATGCACACATAAAAAAAAAAAAATC [CACACA_site1303]	10.6
TTATATTAATTTTGTTGTACTATTTGTGCATTAAAT [XGTACX_site4790]	10.8
ACTATATTTCATAACAGTACATATTCCTGAAACATC [XGTACX_site4924]	6.43
TAAGATATAAAAAATGTGCACATTAAAGTATTAATT	10.5
CCTTGTCTTTTTTTTTTTTTTTTTTCTTCTTATTTT [GTGCAC_negctrl_site523]	6.24
AAAAAAAAAAAACACACACACACACCCAAATATATA [CACACA_site150]	6.84
ATCAAAATTGTCATTACACACCTTTATTTTTAGAAT [CACACA_site1813]	6.6
TTACACATGTATTTGGTGCATGTTGTTAACAAAATA	9.83
TAAAGATATAAATGCACACGTATTAAAAAAAAAATA [CACACA_site952]	9.54
TTTTTTTTTTTTTTGGTGCGATCTTTTAAATGATCC	6.48
ATATATATATTTAAGGTGCGATTTTGTTATATTTAA	7.89
TATAAAAATATATGCACACAAATAAAAAATTATATA [CACACA_site3629]	9.87
CTTTTTTTTTTATGCACACACAATTATACATTCCTT [CACACA_site3877]	10.6
AAGGTGGGAAAAAATAGTACACAACAAAAATGTATG [XGTACX_site8741]	6.64
AATTTAATATAATGCACACATAAAAAAAAAAAATTC [CACACA_site1504]	10.6
CAAATATATATGTTCACACATATAATTATTGTGAAA [CACACA_site4190]	6.4
TATATATATTTTTATGCACACACAAAGAAAATTTTC [CACACA_site8931]	10.1
TATACTTGTAAATGCACACATAAGATGCGACTAATG [CACACA_site2118]	9.37

Sequence	gcPBM binding intensity (ln)
CATACATATATTATTGCACACATATAAAATACCCCC [CACACA_site9292]	10.4
TTTATTTTTGAAGTTGCACACACAAAAATAAAAAGT [CACACA_site8030]	8.92
CATATAAATATTTGTGCACACAATTATTAATAATTA [CACACA_site3884]	11.2
TATTGTCTTGTATATGCATGTAGACCAAATATGTAA [TGCATGCA_site9]	6.42
AAAAAAAAAAAATGTGTGCACATTATTTCAACTTAA	10
TTTAAGAATTAACGGGGTACAATTCTTAAATATATA [XGTACX_site669]	6.33
TAAGGAAAAAATTATAGTACATAATAAATGTATATA [XGTACX_site8328]	6.15
TATTTAAATGGATGCACACATGCATTAAATAAAATA [CACACA_site3433]	8.59
TAATGTAAAATTTAGAGTACATAAAAAATTGGATGA [XGTACX_site7225]	6.68
AAAAAATTATACCTTTGTACATAAATAAAATATTAT [XGTACX_site418]	6.23
ATAGAAGGCAACTTGGTGCACAAAAAAAAAAATAAT	10.5
ACATATTATTCAAGTGCACACTTTATATTTATGATT [CACACA_site3295]	8.81
TAAATTTTAATAAATACACACAAATTTTAATTCTAT [CACACA_site6039]	6.27
TTTCCGTATAATTTTGCACACGAATATAAATTTGAT [CACACA_site137]	10.3
ACATTAAGACACATTGCACACGTGCACCCATAGAAA [CACACA_site8029]	10.5
TATTTTTTCTTTCATTGTACTTTTTTTTTGTTTTGT [XGTACX_site4081]	6.8
TATTTATTTTTTTTTGTGCACTTAATATAATCTTAC	9.51
TTTTTTTTTTTTTTTGCACACTATATTTAATATAAG [CACACA_site2444]	9.31
TTACATGCTAAAATTTGTACATATATGATAAATATT [XGTACX_site2648]	6.47
ATTTCGTAATTTATATCACACACATATATATATAAT [CACACA_site9021]	6.84
TAATGATAAATACATACACACAAAAAATGATATATA [CACACA_site7258]	6.48
TCTTTTATGCACATTGAGTAAACAACATATTTTTAA [TGCATGCA_negctrl_site561]	10.9
AAGTGCATATTATTCACACATAATAATTGTATACCT [CACACA_site5965]	10.5
AAAATATAAATTCATGTGCACATATATATTTTGTTA [GTGCAC_site9782]	10.7

Sequence	gcPBM binding intensity (ln)
TATTAATGCAAATGTTATATGTGCATACATAAATGT [CACACA_negctrl_site790]	10.9
TATATATTAAACTTTGCACACATAATTTAACTACAA [CACACA_site3440]	10.7
TTATTAAATAAAATCATGCACACAATATATATTTTA [CACACA_site2496]	8.65
ATATTTTACAAATGCACACATAATTTTTTTTTTTTT [CACACA_site2763]	10.5
TATATATATATATTCACACATAAATATATGCACCCA [CACACA_site4263]	11
CTTTTATTGCTCTATATGCACACCTTAATTCTTCAT [CACACA_site2195]	10.5
TATTTCTTTTGGTTGGTGCATAAAATAATACAATAT [GTGCAC_site9916]	10.5
TTGATGTATACAATGTAGATTATTTAATATTTCAAT [GTGCAC_negctrl_site203]	6.12
ATATAATATTTATATGCACACTTTTCTATATATAAG [CACACA_site6100]	8.84
TTAATTTATTTATGCACACATATATAATTACACATA [CACACA_site4544]	10.7
AAATAATAAATTATAACACACATATATATATATATA [CACACA_site4045]	9.33
ATGGTGCAACATTATGCACACCGTTAAATAACTAAT [CACACA_site9280]	11.7
CTTAAAATATATTTAGTGCATATACTAATATATTAT	8.9
TATATATATATAATTGCACACATCAAGTTTGATGTT [CACACA_site1288]	9.99
TTCCTCTTAATATGTGCACACTAAATTATAACCTAA [CACACA_site5751]	11.3
AAGATAAAATGATGCACACAAAAGGGTGTAATATAT [CACACA_site1706]	8.59
TCCATATGCAAACTGGTGCACAAGTAGCTTTTATAT	10.8
GTACACTAATTATGTGCACACAAATTAAAGGTCTAC [CACACA_site146]	11
TCCTTTTTTTTTTATGCACACACAATTATACATTCC [CACACA_site9287]	10.5
GATGATACACAGGTGTTGCACTTAAATGCAGTTCTT [GTGCAC_site9627]	8.13
AAAAAAAAAATATACACACACATATATATATATATA [CACACA_site3404]	9.35
AATACTAAAAAGTGTACACATACATAAAAAATTGCA [CACACA_site5620]	7.24
TCAAAAAATATATTTGCACACTCAAAAAAAAAAAAA [CACACA_site860]	10.2
